Bioassay records: PubChem BioAssay, National Center for Advancing Translational Sciences (NCATS)
Luc counter – Counterscreen for Luciferase (Kinase-Glo TM) Inhibition; Luciferin 4-monooxygenase (Photuris pensylvanica), Q27757; Kinase-Glo luciferase, ATP luminescence, 8 min; Potency, µM (series often up to 38.3 µM), without a hit: top-dose activity change, negative = inhibition, actives largely listed as inhibitors; hit rate 0.28% among 200,000; AID 1379, 2008; also: potency is read from the fitted curve at half-maximal effect; % is scaled to controls: 0 for no effect and ±100 for the full control effect; nearly all actives have a fitted effect of over 60% in size
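Inhibition of Kinase-Glo luciferase light generation was assessed at 10 uM ATP in pH 7.2 imidazole buffer, with luminescence measured after eight minutes at ambient temperature.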
RXFP1 ag – qHTS Assay for Agonists of the Relaxin Receptor RXFP1; Relaxin receptor 1 (Homo sapiens), Q9HBX9; HEK293T-RXFP1 cAMP TR-FRET, 30 min; response scale: percent of porcine relaxin response, buffer zero; Potency, µM (top dose mostly 57.5 µM), for inactives: at the highest dose activation, most hits filed as activators; hit rate 0.3% among 370,000; AID 2676, 2010; also: potency is read from the fitted curve at half-maximal effect; % is scaled to controls: 0 for no effect and ±100 for the full control effect; nearly all actives have a fitted effect of over 60% in size
Target sequence (Q9HBX9 whole entry, looked up): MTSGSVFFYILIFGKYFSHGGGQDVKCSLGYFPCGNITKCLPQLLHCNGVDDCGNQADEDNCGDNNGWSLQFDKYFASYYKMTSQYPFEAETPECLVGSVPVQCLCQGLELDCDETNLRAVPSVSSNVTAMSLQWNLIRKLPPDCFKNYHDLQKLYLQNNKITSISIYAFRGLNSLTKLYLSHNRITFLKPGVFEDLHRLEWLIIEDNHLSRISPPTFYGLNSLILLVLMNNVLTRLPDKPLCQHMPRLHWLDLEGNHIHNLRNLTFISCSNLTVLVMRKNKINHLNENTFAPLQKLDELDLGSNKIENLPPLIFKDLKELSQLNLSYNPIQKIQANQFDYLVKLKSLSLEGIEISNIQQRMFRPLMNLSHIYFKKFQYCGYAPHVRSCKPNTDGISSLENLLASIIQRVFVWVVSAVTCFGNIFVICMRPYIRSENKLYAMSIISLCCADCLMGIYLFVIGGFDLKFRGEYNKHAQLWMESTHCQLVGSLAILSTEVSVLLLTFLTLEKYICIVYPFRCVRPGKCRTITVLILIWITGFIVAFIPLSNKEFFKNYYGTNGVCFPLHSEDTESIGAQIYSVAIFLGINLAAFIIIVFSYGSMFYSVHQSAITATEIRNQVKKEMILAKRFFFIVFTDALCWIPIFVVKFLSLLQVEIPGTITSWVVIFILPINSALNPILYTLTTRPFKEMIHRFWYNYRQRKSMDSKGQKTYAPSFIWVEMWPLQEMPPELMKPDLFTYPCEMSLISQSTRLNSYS
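HEK293 cells stably expressing RXFP1, treated 30 min at 37C with compounds plus PDE4 inhibitor Ro 20174; cAMP measured by HTRF TR-FRET. Normalized to buffer and 29 nM porcine relaxin; EC50 by Hill fit.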
miR-21 reporter – qHTS Assay for Modulators of miRNAs and/orActivators of miR-21; HeLa miR-21 FLuc reporter, luciferase, 48 h; Potency, µM (titrated, usually from 38.3 µM), without a hit: at the top dose activity change, positive = activation, usual class: activators; 340,000 tested, under 10 active; AID 2288, 2010;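 also: % of control where 0% means no effect; miR-21 action dims this reporter so a rising signal means less miR-21 action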
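Compounds were titrated across several concentrations (up to approximately 40 uM) and incubated 48 hours with HeLa miR-21-FLuc reporter cells (miR-21 target sequence downstream of FLuc, endogenous miR-21). Readout was firefly luciferase luminescence after lytic detection reagent.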
gsp antag – qHTS for Antagonists of gsp, the Etiologic Mutation Responsible for Fibrous Dysplasia/McCune-Albright Syndrome: qHTS; gsp-mutant cells, cAMP HTRF, 30 min; Potency, µM (top dose mostly 76.9 µM), for inactives: top-dose activity change, negative = inhibition, actives largely listed as inhibitors; hit rate 0.4% among 340,000; AID 624288, 2012; calls by dose curve; cell line not stated here;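 also: intracellular cAMP measured with PDE inhibitor Ro 20-1724 present during compound exposure; potency is read from the fitted curve at half-maximal effect; % is scaled to controls: 0 for no effect and ±100 for the full control effect; nearly all actives have a fitted effect of over 65% in size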
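Cells in G418 medium, seeded 16-24 h, 37C; buffer exchange to DPBS + 1 mM CaCl2, 0.5 mM MgCl2, 0.05% BSA; cpds in DMSO + […] (300 uM stock), 30 min 37C; HTRF cAMP detection.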
gsp agonist – qHTS for Agonist of gsp, the Etiologic Mutation Responsible for Fibrous Dysplasia/McCune-Albright Syndrome: qHTS; gsp mutant cells, cAMP HTRF, 30 min; Potency, µM (highest dose often 76.9 µM), for the others: at the highest dose activation (cAMP increase), most hits filed as activators; hit rate 0.13% among 340,000; AID 624287, 2012; active = well fitted activation curve with a large enough effect; inconclusive = small, poorly fitted or top-dose-only effect, or another doubt; inactive = no such curve, though single readings can be large or run the other way; cell line not stated here;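 also: phosphodiesterase inhibitor Ro 20-1724 added with compounds to block cAMP breakdown; potency is read from the fitted curve at half-maximal effect; nearly all actives have a fitted effect of over 60% in size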
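Cells in DMEM/10% FBS with G418 were pretreated with compounds in DMSO plus […] (300 uM stock) for 30 min at 37C. cAMP was measured by HTRF (cAMP-d2 plus anti-cAMP antibody-K) after 30 min at room temperature.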
RXFP1 antagonist – qHTS Assay for Antagonists of the Relaxin Receptor RXFP1; HEK293-RXFP1, relaxin-stimulated cAMP HTRF, 30 min; active compounds read low; activity change, negative = inhibition, % at 57.5 µM; hit rate 0.59% among 350,000;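 active = activity change of -60% or lower, but not beyond a set lower limit; inconclusive = change between -60% and -40%, or beyond the set limit; inactive = change above -40%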; also: % is scaled to controls: 0 for no effect and ±100 for the full control effect
* marks the source's active call; other numbers are inactive results; ? = inconclusive; / = no result given; ! = not confirmed by another sample; [ ] = dose if it differs, or a comment. Only some compounds are listed: those with a hit (about 1% of all), similar ones and a draw of the others. Unless noted, calls follow the shape of the dose curve; as a rule, active = well fitted curve in the direction sought with a large enough effect; inconclusive = small, poorly fitted or top-dose-only effect, or another doubt; inactive = no such curve, though single readings can be large; an effect the other way counts as inactive or inconclusive.

SMILES	Luc counter	RXFP1 ag	miR-21 reporter	gsp antag	gsp agonist	RXFP1 antagonist
N#CCCSc1ncnc2c1oc1ccccc12	1.8%	14.1µM*	-51.2%	43.8%	-2.4%	10.3
Cc1ccc(S(=O)(=O)CCC(=O)NCCN2C(=O)S/C(=C\c3ccccc3)C2=O)cc1	/	-0.1%	-12.6%	50.1µM*	3.5%	-22.1
CCCc1nnc(NC(=O)c2nc(S(=O)(=O)Cc3ccc(C)cc3)ncc2Cl)s1	/	-2.9%	?	28.2µM*	-11.2%	-10.9
Oc1c(Br)cc(Br)cc1/C=N/NC(=S)N[C@H]1CC2C=CC1C2 (stereo partly drawn)	/	-0.5%	26.8%	-19.5%	8.8%[15.4 µM]	-71.6*
O=C(CSc1nncs1)Nc1cc(S(=O)(=O)N2CCOCC2)ccc1N1CCCC1	/	17.5%	/	8.6%	22.4µM*	-0.5
Cc1cccc(NC(=O)CN(C)S(=O)(=O)c2ccc(Br)cc2)n1	1.1%	0.5%	-2.3%	6.8%	1.4%	1.9
Fc1ccc(CN2CCN(C(c3ccccc3)c3ccccc3)CC2)cc1	/	0.3%	4.7%	-15.9%	-107.7%	-29.4
N/C(=N\OC(=O)c1ccc(Cl)cc1)c1ccccn1	6.31µM*	-2.8%	23.7%	6.6%	-3.4%	6.9
C[C@H](NC(=O)N1CCn2c1nc1ccccc12)C(=O)NC1CCCCC1	/	3.0%	2.0%	-5.3%	-2.6%	18.5
c1ccc2[nH]c(-c3cscn3)nc2c1	-17.7%	0.7%	-43.5%	7.7%	/	13.9
CC(C)(C)C(=O)OCCNc1nc(-c2ccccc2)nc2ccccc12	-1.6%	0.0%	0.2%	50.1µM*	?	?
CNC(=O)Oc1ccc2c(c1)C1(C)CCN(C)C1N2C (stereo not drawn)	-1.8%	/	/	/	/	/
O=C(CCNS(=O)(=O)c1ccc(Br)cc1)NC1CCCCC1	5.1%	2.2%	-1.2%	-3.1%	-4.7%	-5.0
COc1ccc(-c2cc3nc(-c4ccccc4)cc(N4CCC(O)CC4)n3n2)cc1	4.8%	14.5%	18.9%	?	9.1%[15.4 µM]	2.1
CCOc1cc(/C=N\NC(=O)OC)ccc1OC(=O)c1ccco1	-0.6%	6.1%	6.2%	0.3%	-64.7%	-64.3*
O=C(Nc1ccc(-c2cn3ccccc3n2)cc1)c1ccco1	10µM*	0.7%	-47.2%	-6.7%	2.7%	1.9
CCNC(=O)[C@@H]1CCCN1C(=O)[C@H](CCCN=C(N)N)NC(=O)[C@H](CC(C)C)NC(=O)CNC(=O)[C@H](Cc1ccc(O)cc1)NC(=O)[C@H](CO)NC(=O)[C@H](Cc1c[nH]c2ccccc12)NC(=O)[C@H](Cc1cnc[nH]1)NC(=O)[C@@H]1CCC(=O)N1	/	/	/	/	/	-8.7
CCOc1ccccc1N1CCN(C(=O)c2cc(-c3cc(OC)ccc3OC)nc3ccccc23)CC1	/	2.3%	15.9%	14.1µM*	23.4%	2.4
CCCc1ccc2oc(C(=O)NCCN3CCCC(O)C3)c(C)c2c1 (stereo not drawn)	/	0.3%	-33.8%	-12.5%	6.3%	-10.7
Cc1cccc(Nc2nc(N)c([N+](=O)[O-])c(N3CCC(C)CC3)n2)c1	1.1%	1.3%	-4.5%	-8.0%	28.4%[15.4 µM]	-68.7*
CCCS(=O)(=O)Nc1cc(-c2cn3cccc(C)c3n2)ccc1C	/	-2.6%	-29.5%	/	/	/
O=C1C=CC(=O)N1CCCCCCCCCCN1C(=O)C=CC1=O	/	/	/	35.5µM*	8.9%	-36.7
CCn1c(SCc2ccccc2F)nc(=O)c2c(C(=O)OC)cc(C3CC3)nc21	/	-0.1%	?	/	/	-102.0*
COc1ccccc1N(C(C)=O)C1=C(Cl)C(=O)c2ccccc2C1=O	/	/	/	/	-44.2%	-86.6*
O=C1/C(=C\c2ccccn2)SC(=S)N1Nc1ncc(C(F)(F)F)cc1Cl	-2.2%	3.1%	-4.3%	-12.5%	1.4%	-33.6
SMILES	Luc counter	RXFP1 ag	miR-21 reporter	gsp antag	gsp agonist	RXFP1 antagonist
COc1ccc(C(=O)NCc2ccncc2)cc1S(=O)(=O)N1CCOCC1	/	-0.6%	/	4.0%	17.5%	-10.7
COCCn1ccc2c(OCC(=O)NCc3ccc(F)cc3)cccc2c1=O	/	0.1%	-0.4%	/	/	/
Cc1ccc(Cl)cc1N1CCN(C(=O)c2cccn2-c2nnc(N3CCCCC3)s2)CC1	/	6.7%	-0.7%	/	/	8.3
CCC1C(=NO)C(CC)C(c2ccccc2)NC1c1ccccc1 (stereo not drawn)	1.6%	-1.1%	23.5%	?	1.5%[15.4 µM]	-74.3*
CC(=O)c1cc(-c2ccc(F)cc2)n(CC(=O)NC2CCCCCC2)c1C	/	4.5%	-0.2%	/	/	-18.9
CCOc1cc(/C=N\NC(=O)OC(C)(C)C)ccc1OC(=O)c1ccco1	10.2%	-0.9%	-2.6%	-8.8%	10.6%[15.4 µM]	-22.4
Cc1ccc(C)c(S(=O)(=O)C(C#N)c2nc3ccccc3nc2N2CCOCC2)c1 (stereo not drawn)	-2.4%	3.3%	-0.6%	25.1µM*	21.9%	-7.6
N#C/C(=C\c1ccc[nH]1)C(=O)Nc1ccccc1Cl	/	-3.7%	-41.7%	31.6µM*	?	-11.9
COc1ccc(NC(=O)C2CCCN2c2nn3c(=O)cc(C)nc3s2)cc1 (stereo not drawn)	/	?	-4.2%	13.4%	22.4µM*	5.7
NS(=O)(=O)c1cc(C(=O)NN2C[C@H]3[C@H]4CCC(C4)[C@H]3C2)ccc1Cl	/	/	/	/	/	-7.0
O=C(CCCn1c(=S)[nH]c2ccsc2c1=O)NC1CCCCC1	/	12.8%	2.3%	-11.9%	?	?
O=c1oc2ccccc2cc1-c1cn2cc(Cc3ccc(Cl)cc3)sc2n1	/	5.2%	-1.2%	/	/	/
COC(=O)c1ccc(NC(=O)C(=O)c2cccn2C)cc1	12.6µM*	-1.5%	-11.3%	5.7%	-0.2%	-22.3
O=C(NCCCCCCNC(=O)c1ccccc1O)c1ccccc1O	/	7.2%	7.8%	44.7µM*	-3.0%[15.4 µM]	-22.8
